Source: ChEMBL document CHEMBL1961873, “Compounds: GSK PKIS; Assays: Nanosyn kinase panel” (2012)

Legend:
[1] = target: T1, Inhibitor of nuclear factor kappa-B kinase subunit epsilon (Homo sapiens) (UniProt Q14164); conditions: at 1 µM;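 note: reported values are averaged percent inhibition figures against human IKKε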
T1 sequence (whole entry): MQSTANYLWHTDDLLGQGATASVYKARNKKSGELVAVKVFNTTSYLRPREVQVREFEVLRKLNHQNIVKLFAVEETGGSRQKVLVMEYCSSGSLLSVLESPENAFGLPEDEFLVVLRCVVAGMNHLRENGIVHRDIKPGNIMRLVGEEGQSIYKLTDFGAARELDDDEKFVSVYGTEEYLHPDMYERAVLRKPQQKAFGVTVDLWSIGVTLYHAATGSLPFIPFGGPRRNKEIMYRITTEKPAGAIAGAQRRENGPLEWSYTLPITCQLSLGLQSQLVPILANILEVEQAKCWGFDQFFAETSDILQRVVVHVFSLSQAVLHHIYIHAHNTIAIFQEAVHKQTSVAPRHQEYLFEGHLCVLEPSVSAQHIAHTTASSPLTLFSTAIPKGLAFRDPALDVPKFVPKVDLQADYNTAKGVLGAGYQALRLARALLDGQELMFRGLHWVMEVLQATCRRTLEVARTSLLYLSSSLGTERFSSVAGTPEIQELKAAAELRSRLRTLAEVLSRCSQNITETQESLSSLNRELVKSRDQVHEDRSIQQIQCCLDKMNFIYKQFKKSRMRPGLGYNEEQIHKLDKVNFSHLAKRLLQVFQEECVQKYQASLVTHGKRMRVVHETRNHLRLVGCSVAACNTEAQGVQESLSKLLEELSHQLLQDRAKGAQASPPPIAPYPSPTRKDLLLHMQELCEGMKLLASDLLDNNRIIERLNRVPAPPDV

[2] = target: T2, Serine/threonine-protein kinase Nek1 (Homo sapiens) (UniProt Q96PY6); conditions: at 0.1 µM
T2 sequence (whole entry): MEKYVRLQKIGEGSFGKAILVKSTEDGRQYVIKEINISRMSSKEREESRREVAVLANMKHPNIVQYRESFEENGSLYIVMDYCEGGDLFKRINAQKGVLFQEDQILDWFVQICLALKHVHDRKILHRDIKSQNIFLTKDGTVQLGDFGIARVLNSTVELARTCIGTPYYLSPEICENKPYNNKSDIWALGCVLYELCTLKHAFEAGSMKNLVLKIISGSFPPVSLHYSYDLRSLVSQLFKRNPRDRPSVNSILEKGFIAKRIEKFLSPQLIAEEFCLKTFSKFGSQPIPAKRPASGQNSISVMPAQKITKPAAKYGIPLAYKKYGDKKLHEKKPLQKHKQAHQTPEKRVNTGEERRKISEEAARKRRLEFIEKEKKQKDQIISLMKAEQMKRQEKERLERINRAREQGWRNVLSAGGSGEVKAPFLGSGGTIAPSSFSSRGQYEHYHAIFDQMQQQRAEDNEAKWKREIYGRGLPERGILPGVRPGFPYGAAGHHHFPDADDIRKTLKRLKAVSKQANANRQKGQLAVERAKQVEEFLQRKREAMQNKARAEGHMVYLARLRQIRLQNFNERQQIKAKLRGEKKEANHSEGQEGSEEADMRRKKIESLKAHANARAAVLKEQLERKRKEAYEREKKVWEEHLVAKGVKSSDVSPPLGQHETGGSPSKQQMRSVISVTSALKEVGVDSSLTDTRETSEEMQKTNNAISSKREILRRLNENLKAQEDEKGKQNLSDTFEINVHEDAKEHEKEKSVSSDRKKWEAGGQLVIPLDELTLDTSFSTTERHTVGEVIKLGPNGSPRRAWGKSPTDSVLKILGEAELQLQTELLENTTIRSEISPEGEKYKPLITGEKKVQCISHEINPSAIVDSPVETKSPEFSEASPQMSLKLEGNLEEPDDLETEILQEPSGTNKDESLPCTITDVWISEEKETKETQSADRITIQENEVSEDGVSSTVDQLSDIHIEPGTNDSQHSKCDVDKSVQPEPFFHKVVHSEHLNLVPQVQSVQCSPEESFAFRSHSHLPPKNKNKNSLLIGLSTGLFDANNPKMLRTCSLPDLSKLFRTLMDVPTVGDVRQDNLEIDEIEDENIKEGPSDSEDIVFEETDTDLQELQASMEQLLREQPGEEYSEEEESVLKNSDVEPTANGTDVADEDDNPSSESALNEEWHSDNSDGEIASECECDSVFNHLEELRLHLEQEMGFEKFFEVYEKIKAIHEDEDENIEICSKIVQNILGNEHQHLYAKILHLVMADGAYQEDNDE

[3] = target: T2, Serine/threonine-protein kinase Nek1 (Homo sapiens); conditions: at 1 µM
[4] = target: T3, Serine/threonine-protein kinase Nek2 (Homo sapiens) (UniProt P51955); conditions: at 0.1 µM
T3 sequence (whole entry): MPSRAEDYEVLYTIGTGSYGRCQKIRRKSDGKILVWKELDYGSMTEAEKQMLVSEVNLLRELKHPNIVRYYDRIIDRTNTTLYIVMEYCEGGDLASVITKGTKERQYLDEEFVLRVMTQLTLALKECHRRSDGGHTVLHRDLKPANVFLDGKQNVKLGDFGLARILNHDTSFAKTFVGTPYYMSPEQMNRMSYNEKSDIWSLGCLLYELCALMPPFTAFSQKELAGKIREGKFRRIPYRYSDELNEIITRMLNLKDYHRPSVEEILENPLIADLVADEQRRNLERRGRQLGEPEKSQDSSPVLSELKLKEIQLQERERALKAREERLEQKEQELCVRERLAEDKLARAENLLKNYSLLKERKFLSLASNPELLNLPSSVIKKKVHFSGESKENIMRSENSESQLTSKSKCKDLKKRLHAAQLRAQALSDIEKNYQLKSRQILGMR

[5] = target: T3, Serine/threonine-protein kinase Nek2 (Homo sapiens); conditions: at 1 µM
[6] = target: Serine/threonine-protein kinase Nek6 (Homo sapiens) (UniProt Q9HC98); conditions: at 0.1 µM
Serine/threonine-protein kinase Nek6 (Homo sapiens), sequence (Q9HC98 whole entry): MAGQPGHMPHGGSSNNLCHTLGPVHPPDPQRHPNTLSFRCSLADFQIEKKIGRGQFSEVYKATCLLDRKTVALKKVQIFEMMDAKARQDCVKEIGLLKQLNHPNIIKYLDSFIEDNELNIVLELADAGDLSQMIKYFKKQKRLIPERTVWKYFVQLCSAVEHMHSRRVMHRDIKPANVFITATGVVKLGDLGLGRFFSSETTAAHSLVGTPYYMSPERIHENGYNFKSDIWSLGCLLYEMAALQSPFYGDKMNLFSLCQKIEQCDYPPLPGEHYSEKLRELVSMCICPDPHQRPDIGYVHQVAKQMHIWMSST

[7] = target: Serine/threonine-protein kinase Nek6 (Homo sapiens) (UniProt Q9HC98); conditions: at 1 µM
[8] = target: Serine/threonine-protein kinase Nek7 (Homo sapiens) (UniProt Q8TDX7); conditions: at 0.1 µM
Serine/threonine-protein kinase Nek7 (Homo sapiens), sequence (Q8TDX7 whole entry, looked up): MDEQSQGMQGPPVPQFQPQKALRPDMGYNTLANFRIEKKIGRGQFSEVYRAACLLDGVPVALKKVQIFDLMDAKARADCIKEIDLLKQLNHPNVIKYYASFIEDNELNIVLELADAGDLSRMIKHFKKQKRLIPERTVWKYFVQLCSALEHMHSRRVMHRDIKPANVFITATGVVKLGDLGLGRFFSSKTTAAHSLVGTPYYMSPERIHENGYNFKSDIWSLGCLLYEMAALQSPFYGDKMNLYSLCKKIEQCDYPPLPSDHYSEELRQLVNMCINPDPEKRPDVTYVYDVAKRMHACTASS

[9] = target: Serine/threonine-protein kinase Nek7 (Homo sapiens) (UniProt Q8TDX7); conditions: at 1 µM
[10] = target: T4, Serine/threonine-protein kinase Nek9 (Homo sapiens) (UniProt Q8TD19); conditions: at 0.1 µM
T4 sequence (whole entry): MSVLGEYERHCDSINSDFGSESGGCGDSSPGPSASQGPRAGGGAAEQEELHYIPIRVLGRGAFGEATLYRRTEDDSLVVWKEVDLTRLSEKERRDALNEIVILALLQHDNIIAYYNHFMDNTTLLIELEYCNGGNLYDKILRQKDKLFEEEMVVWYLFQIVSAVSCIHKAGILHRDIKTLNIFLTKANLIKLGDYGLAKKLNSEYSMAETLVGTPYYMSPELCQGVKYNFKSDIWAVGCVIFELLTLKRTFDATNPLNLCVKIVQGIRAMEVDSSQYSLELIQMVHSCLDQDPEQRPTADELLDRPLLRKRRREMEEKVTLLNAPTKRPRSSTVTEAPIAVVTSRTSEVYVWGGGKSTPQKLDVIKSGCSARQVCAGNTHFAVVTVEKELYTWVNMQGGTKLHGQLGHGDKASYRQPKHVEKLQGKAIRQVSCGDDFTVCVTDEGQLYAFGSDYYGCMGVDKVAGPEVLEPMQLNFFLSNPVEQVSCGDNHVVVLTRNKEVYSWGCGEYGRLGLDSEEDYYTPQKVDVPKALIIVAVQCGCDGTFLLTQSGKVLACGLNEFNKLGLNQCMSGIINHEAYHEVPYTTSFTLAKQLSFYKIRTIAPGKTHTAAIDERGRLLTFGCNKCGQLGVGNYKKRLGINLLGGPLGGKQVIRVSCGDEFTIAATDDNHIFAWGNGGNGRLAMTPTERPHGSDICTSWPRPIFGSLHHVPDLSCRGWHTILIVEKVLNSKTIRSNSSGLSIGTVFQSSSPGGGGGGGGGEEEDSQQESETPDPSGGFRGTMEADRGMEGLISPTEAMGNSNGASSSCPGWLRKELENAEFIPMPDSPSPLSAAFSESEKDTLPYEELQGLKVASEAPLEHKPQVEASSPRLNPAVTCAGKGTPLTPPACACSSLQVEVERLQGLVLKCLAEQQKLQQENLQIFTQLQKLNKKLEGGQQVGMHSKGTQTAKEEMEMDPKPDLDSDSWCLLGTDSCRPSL

[11] = target: T4, Serine/threonine-protein kinase Nek9 (Homo sapiens); conditions: at 1 µM
[12] = target: Serine/threonine-protein kinase PLK1 (Homo sapiens) (UniProt P53350); conditions: at 0.1 µM
Serine/threonine-protein kinase PLK1 (Homo sapiens), sequence (P53350 whole entry): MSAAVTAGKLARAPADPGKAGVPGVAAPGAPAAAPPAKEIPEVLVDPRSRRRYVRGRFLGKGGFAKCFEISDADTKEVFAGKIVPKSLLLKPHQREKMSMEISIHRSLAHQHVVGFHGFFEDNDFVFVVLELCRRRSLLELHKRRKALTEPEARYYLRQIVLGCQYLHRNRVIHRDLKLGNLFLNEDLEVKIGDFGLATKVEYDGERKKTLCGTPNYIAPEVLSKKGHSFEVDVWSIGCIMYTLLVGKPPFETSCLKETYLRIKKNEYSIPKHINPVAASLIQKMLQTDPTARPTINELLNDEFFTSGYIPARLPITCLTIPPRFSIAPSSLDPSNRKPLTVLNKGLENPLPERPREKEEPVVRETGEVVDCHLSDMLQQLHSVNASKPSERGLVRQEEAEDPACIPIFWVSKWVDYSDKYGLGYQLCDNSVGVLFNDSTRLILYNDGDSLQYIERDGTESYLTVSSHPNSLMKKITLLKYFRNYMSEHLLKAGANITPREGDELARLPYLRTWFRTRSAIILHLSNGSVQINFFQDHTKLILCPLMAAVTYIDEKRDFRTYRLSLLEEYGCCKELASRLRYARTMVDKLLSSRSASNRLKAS

[13] = target: Serine/threonine-protein kinase PLK1 (Homo sapiens) (UniProt P53350); conditions: at 1 µM
[14] = target: T5, Dual specificity protein kinase TTK (Homo sapiens) (UniProt P33981); conditions: at 0.1 µM
T5 sequence (whole entry): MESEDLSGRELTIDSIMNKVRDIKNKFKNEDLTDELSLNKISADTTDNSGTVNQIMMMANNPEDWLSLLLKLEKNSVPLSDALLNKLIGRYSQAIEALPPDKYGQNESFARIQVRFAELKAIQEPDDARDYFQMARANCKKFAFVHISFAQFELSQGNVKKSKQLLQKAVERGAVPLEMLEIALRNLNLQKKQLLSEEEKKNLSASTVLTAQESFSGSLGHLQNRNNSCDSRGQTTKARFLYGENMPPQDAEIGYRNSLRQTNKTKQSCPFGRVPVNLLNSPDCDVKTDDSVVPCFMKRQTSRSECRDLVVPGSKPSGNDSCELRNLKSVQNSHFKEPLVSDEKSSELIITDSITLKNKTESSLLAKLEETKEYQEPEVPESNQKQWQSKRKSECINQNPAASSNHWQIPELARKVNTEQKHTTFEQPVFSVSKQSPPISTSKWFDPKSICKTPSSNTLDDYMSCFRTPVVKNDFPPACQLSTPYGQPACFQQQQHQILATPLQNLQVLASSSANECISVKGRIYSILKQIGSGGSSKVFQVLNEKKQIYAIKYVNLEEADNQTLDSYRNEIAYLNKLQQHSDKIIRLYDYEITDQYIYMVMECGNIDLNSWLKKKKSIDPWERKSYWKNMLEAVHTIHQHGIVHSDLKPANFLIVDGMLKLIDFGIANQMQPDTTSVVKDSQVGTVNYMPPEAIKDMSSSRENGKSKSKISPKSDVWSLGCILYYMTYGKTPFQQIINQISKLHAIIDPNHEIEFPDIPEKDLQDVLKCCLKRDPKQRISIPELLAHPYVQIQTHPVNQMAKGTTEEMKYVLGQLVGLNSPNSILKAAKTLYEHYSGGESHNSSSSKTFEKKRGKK

[15] = system: T6, Receptor-type tyrosine-protein kinase FLT3 (Homo sapiens), P36888 [D835Y]; conditions: at 1 µM
T6 sequence (whole entry): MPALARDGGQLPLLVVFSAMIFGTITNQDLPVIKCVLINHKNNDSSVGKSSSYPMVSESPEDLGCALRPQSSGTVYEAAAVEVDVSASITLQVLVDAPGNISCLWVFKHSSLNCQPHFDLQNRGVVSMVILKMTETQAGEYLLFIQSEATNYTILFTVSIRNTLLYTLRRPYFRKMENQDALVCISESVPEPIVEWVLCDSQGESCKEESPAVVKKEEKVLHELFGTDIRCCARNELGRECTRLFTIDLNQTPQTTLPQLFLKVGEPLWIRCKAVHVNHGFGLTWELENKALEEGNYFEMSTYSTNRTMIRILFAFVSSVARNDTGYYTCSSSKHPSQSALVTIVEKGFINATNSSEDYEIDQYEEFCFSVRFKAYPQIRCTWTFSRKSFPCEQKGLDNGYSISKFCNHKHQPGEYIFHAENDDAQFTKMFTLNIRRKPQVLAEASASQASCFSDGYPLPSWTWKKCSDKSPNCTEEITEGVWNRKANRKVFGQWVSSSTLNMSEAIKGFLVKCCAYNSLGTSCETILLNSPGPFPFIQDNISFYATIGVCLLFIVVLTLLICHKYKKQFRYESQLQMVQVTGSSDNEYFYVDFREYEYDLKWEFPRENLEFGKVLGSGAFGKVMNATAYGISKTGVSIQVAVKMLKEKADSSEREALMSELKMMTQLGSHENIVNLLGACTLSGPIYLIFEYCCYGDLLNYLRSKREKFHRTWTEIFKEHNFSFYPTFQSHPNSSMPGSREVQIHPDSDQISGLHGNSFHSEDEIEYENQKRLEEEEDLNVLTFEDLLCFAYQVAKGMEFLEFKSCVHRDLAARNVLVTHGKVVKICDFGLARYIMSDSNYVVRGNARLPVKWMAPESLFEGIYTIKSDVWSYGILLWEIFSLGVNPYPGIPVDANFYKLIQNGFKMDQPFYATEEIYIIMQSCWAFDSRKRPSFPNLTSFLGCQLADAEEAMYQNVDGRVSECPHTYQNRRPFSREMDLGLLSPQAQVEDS

[16] = target: Vascular endothelial growth factor receptor 3 (Homo sapiens) (UniProt P35916); conditions: at 0.1 µM
Vascular endothelial growth factor receptor 3 (Homo sapiens), sequence (P35916 whole entry): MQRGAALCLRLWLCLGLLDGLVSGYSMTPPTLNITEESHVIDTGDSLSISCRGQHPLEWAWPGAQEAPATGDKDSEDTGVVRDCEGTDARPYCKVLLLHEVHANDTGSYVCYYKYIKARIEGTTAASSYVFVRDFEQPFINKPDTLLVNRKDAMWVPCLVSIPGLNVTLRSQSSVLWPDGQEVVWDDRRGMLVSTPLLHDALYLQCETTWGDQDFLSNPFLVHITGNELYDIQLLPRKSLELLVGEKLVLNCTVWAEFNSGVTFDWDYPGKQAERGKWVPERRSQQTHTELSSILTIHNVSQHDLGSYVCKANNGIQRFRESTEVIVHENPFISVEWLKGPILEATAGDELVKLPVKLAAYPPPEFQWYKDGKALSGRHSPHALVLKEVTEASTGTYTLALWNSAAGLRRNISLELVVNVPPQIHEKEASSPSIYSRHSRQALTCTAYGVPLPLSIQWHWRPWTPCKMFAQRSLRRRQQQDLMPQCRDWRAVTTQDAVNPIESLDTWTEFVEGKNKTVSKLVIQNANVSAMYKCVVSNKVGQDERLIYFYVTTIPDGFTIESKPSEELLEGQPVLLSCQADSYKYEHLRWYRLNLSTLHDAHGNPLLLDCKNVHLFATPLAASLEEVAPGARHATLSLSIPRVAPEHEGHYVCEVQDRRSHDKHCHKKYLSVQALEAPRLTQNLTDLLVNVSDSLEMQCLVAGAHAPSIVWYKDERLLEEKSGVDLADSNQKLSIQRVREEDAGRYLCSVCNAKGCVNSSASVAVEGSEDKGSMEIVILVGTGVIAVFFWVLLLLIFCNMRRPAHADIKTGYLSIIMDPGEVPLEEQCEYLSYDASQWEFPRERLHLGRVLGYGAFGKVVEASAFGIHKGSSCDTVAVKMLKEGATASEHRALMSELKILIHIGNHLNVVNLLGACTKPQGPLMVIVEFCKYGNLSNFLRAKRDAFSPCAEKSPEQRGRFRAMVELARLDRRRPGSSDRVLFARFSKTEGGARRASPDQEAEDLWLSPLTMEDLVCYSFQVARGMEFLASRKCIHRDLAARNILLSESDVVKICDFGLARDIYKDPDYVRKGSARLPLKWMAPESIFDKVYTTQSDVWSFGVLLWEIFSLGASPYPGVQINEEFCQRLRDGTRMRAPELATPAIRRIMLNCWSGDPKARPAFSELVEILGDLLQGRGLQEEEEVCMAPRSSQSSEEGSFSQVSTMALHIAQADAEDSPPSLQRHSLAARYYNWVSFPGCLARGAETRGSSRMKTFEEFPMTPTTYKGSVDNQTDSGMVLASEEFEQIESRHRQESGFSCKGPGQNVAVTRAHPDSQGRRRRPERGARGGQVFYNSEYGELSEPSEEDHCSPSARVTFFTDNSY

[17] = target: Vascular endothelial growth factor receptor 3 (Homo sapiens) (UniProt P35916); conditions: at 1 µM
[18] = target: Macrophage colony-stimulating factor 1 receptor (Homo sapiens) (UniProt P07333); conditions: at 0.1 µM
Macrophage colony-stimulating factor 1 receptor (Homo sapiens), sequence (P07333 whole entry): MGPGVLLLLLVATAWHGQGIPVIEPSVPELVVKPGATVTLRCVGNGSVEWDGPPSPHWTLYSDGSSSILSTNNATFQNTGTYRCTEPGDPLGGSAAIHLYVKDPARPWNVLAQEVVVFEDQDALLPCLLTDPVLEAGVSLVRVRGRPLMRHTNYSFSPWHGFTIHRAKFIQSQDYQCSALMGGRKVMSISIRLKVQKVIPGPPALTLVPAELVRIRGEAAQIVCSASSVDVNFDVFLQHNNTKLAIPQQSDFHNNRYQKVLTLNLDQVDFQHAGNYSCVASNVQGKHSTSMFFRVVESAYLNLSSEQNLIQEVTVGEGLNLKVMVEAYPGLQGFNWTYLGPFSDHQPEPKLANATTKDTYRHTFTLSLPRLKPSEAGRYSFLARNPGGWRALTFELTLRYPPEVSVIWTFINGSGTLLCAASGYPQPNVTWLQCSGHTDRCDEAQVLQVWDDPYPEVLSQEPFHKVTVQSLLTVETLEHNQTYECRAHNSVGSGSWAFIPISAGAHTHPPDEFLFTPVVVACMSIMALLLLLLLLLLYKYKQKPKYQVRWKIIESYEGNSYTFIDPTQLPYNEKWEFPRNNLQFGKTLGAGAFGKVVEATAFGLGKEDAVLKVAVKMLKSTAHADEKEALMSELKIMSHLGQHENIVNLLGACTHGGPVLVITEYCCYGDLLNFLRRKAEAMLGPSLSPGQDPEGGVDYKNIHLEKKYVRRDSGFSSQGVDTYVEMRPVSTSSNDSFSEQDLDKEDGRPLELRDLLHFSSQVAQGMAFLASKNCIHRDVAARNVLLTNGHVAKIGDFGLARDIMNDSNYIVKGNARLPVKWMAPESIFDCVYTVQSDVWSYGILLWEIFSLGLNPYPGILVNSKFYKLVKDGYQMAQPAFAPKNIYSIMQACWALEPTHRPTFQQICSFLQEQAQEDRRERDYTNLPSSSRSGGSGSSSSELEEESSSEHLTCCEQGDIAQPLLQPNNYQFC

[19] = target: Macrophage colony-stimulating factor 1 receptor (Homo sapiens) (UniProt P07333); conditions: at 1 µM
[20] = target: Tyrosine-protein kinase Fyn (Homo sapiens) (UniProt P06241); conditions: at 0.1 µM
Tyrosine-protein kinase Fyn (Homo sapiens), sequence (P06241 2-537 limits assumed): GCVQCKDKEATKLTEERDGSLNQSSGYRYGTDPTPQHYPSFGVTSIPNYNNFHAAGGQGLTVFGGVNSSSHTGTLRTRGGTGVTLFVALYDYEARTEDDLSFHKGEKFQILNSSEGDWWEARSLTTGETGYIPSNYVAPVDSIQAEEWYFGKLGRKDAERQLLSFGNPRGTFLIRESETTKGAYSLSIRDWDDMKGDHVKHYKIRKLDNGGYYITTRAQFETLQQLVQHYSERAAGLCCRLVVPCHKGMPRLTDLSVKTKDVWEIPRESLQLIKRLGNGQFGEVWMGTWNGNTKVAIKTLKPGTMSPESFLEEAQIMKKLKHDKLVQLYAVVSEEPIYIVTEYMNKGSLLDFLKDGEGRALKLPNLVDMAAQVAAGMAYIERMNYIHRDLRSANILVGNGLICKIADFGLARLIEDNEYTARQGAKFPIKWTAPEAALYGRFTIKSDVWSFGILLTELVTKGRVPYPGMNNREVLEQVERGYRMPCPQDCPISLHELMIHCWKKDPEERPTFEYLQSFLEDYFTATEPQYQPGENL

| SMILES | inhibition [1] [%] | inhibition [2] [%] | inhibition [3] [%] | inhibition [4] [%] | inhibition [5] [%] | inhibition [6] [%] | inhibition [7] [%] | inhibition [8] [%] | inhibition [9] [%] | inhibition [10] [%] | inhibition [11] [%] | inhibition [12] [%] | inhibition [13] [%] | inhibition [14] [%] | inhibition [15] [%] | inhibition [16] [%] | inhibition [17] [%] | inhibition [18] [%] | inhibition [19] [%] | inhibition [20] [%] |
| --- | --- | --- | --- | --- | --- | --- | --- | --- | --- | --- | --- | --- | --- | --- | --- | --- | --- | --- | --- | --- |
| Cc1ccc2c(-c3ccnc(Nc4cccc(C(F)(F)F)c4)n3)c(-c3ccccc3)nn2n1 | 6.22 | 3.11 | 2.67 | 6.28 | 3.74 | 6.41 | 1.67 | 0.74 | 5.29 | 8.93 | 7.33 | 7.39 | 6.37 | 10.5 | 1.38 | 4.59 | 24.9 | 1.77 | 23.1 | 15.6 |
| CCS(=O)(=O)c1ccc(OC)c(Nc2ncc(-c3cccc(OC)c3)o2)c1 | 4.13 | 0.44 | 1.45 | 2.73 | 2.94 | -1.47 | 0.87 | 2.84 | 2.42 | 4.19 | 4.07 | 4.39 | 1.04 | 2.75 | 78.5 | 27.6 | 77.8 | 26.4 | 71.9 | 27.6 |
